Laboratory results reported in the supplement of paper PMC10105736.
Unmarked numbers belong to inactive results.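 Rule for the calls: active = MAPPIT score above the 99th percentile of random reference set scores in the same batch; inactive = at or below it.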

Columns and labels:
Assay in all cases: MAPPIT interaction score (arbitrary units); higher = stronger binary interaction signal, active = hit call of the paper
[1] = target: CG3457; conditions: MAPPIT configuration: N-N; pair source set: Finley_Y2H
[2] = target: CG3557; conditions: MAPPIT configuration: N-N; pair source set: Curagen_low_conf
[3] = target: Mst84Db; conditions: MAPPIT configuration: N-N; pair source set: Curagen_low_conf
[4] = target: CG32846; conditions: MAPPIT configuration: N-N; pair source set: screen_1
[5] = target: Git; conditions: MAPPIT configuration: N-N; pair source set: screen_2
[6] = target: Mst87F; conditions: MAPPIT configuration: N-N; pair source set: screen_2
[7] = target: CG3356; conditions: MAPPIT configuration: N-N; pair source set: Lit-BS-16
[8] = target: sinah; conditions: MAPPIT configuration: N-N; pair source set: screen_1
[9] = target: CG34345; conditions: pair source set: RRS
[10] = target: CG3473; conditions: MAPPIT configuration: N-N; pair source set: screen_2
[11] = target: Ubc2; conditions: MAPPIT configuration: N-N; pair source set: screen_2
[12] = target: CG34168; conditions: MAPPIT configuration: N-N; pair source set: Curagen_high_conf
[13] = target: CG34149; conditions: MAPPIT configuration: N-C; pair source set: RRS
[14] = target: CG34328; conditions: MAPPIT configuration: N-C; pair source set: screen_3
[15] = target: CG32809; conditions: MAPPIT configuration: N-N; pair source set: Curagen_low_conf
[16] = target: RhoGAP92B; conditions: MAPPIT configuration: N-N; pair source set: Curagen_low_conf
[17] = target: CG3517; conditions: MAPPIT configuration: N-N; pair source set: Finley_Y2H
[18] = target: CG33514; conditions: MAPPIT configuration: N-N; pair source set: DPIM
[19] = target: cv; conditions: MAPPIT configuration: N-N; pair source set: DPIM
[20] = target: dah; conditions: MAPPIT configuration: N-N; pair source set: DPIM
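Note: HEK293T cells with Epo stimulation, STAT-responsive firefly luciferase reporter, fold induction versus unstimulated cells divided by the larger fold induction of two negative controls lacking either bait or prey.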

B1: Cog6 (protein)
chain: MSSTQEKPEELDRIQKRVNKILEARLESDKDTLDALSGLSTFFTENTLQNRRNLRSQIEHRSVGINENFLKAFRQVKLSLDAVCEDLDTMATSVETMKSDLETSKALTKDLIKQTNTMQRERDRLEVHKQIAQAFLARFQLSGAEHQLLYGAAKDAPIVADFFRVLDRVQSIHADCRLLMQCGYQTAAIDIMEEMTLHQEGALERLYRWTQNHCRSLENNEIGPLIVEAMSRLQDRPVLFKYVIDEYAIARRAVLVRQFIEALTEGGPGGNPKPIELHAHDPKRYIGDMFAWLHQSIPTEKENLSLLFKKCDKQDISDQLQNALGYIADGVCHPLKVRVETILQAEKDTIVLFTISNLLRFYQQIMRQVVQGGSLEECLVELQKSSEQIYLGALAAQVRSVLQRPSGGSGLALEPPQRDLVPPPSVARLLNMLKEILSVATMVDGRQADITKIVSCVIDPLLQSVQESAAHLPTVDMGVYLLNCLHHMQSSLAVYEYMDERVERLQAQSDAQLDTLTSEQASSLVANLNLGPIYAILQSNQSKIETNLLKIFMSKMDAFLELPDVLLLPQVQLIMSSSHRAAVQKRSFNVIVAIYKQIYERVHDPANGFEQPEQLLHRTPEQVAHILTST
**Q.** B1 was tested. Which MAPPIT interaction score [1] did it give?
**A.** 0.308

B2: tos (protein)
chain: MGITGLIPFVGKASSQLHLKDIRGSTVAVDTYCWLHKGVFGCAEKLARGEDTDVYIQYCLKYVNMLLSYDIKPILVFDGQHLPAKALTEKRRRDSRKQSKERAAELLRLGRIEEARSHMRRCVDVTHDMALRLIRECRSRNVDCIVAPYEADAQMAWLNRADVAQYIITEDSDLTLFGAKNIIFKLDLNGSGLLVEAEKLHLAMGCTEEKYHFDKFRRMCILSGCDYLDSLPGIGLAKACKFILKTEQEDMRIALKKIPSYLNMRNLEVDDDYIENFMKAEATFRHMFIYNPLERRMQRLCALEDYETDERYCSNAGTLLEDSEQALHLALGNLNPFSMKRLDSWTPEKAWPTPKNVKRSKHKSIWQTNFQSENTHTPKKENPCALFFKKVDFVGKTLNEEIEANQRLEQAKQTEAELFNMYSFKAKRRRSPSREDSVDQERTPPPSPVHKSRHNPFAKERTGEEANQRSPVVCENASLLRLLSPKKASPLDGEAGVKKVDSLKRSIFAKEQVQIRSRFFATQDEQTRLQREHLRDTENDDMDEQKLSSHSGHKKLRLVCKDIPGKNPIRQRCSSQISDGETDTDTTASSLLESQDKGVPSPLESQEDLNNSQPQIPTEGNTNSTTIRIKSLDLLLENSPEPTQESDRNNNDAIILLSDDSCSSDQRASSTSSSSQQRQNFLPTSKRRVGLSKPSTAKKGTPKSRTNGKLGAVSQNQTKLSMFGFQTKPVLK
**Q.** Which MAPPIT interaction score [2] does the source give for B2 here?
**A.** 0.0573

**Q.** What about the MAPPIT interaction score [3] of the same binder?
**A.** -0.0214

B3: unk (protein)
chain: MLANETNKLLLSSQQEKPNHYTYLKEFRVEQCQSFLQHKCNQHRPFVCFNWHFQNQRRRRPVRKRDGTFNYSADNYCTKYDETTGICPEGDECPYLHRTAGDTERRYHLRYYKTCMCVHDTDSRGYCVKNGLHCAFAHGMQDQRPPVYDIKELETLQNAESTLDSTNALNALDKERNLMNEDPKWQDTNYVLANYKTEPCKRPPRLCRQGYACPQYHNSKDKRRSPRKYKYRSTPCPNVKHGEEWGEPGNCEAGDNCQYCHTRTEQQFHPEIYKSTKCNDVQQAGYCPRSVFCAFAHVEPCSMDDPRENSLSASLANTSLLTRSSAPINIPNTTLSNSINDFNSGSFAVNIPSSSLTYSPTNHANLFNVDAFNYGGSNKLSNSLSATQNDSSLFFPSRIISPGFGDGLSISPSVRISELNTIRDDINSSSVGNSLFENTLNTAKNAFSLQSLQSQNNSDLGRITNELLTKNAQIHKLNGRFEDMACKLKIAELHRDKAKQEAQEWKERYDLAQIQLNLPAELRDLSIQKLKQLQSKLRTDLEEVDKVLYLENAKKCMKCEENNRTVTLEPCNHLSICNTCAESVTECPYCQVPVITTHT
**Q.** How did the MAPPIT interaction score [4] turn out when B3 was run?
**A.** -2.23

**Q.** And the MAPPIT interaction score [5]?
**A.** 1.05

**Q.** And the MAPPIT interaction score [6]?
**A.** 0.54

B4: Ubc4 (protein)
chain: MANMAVSRIKREFKEVMRSEEIVQCSIKIELVNDSWTELRGEIAGPPDTPYEGGKFVLEIKVPETYPFNPPKVRFITRIWHPNISSVTGAICLDILKDNWAAAMTLRTVLLSLQALLAAAEPDDPQDAVVAYQFKDKYDLFLLTAKHWTNAYAGGPHTFPDCDSKIQRLRDMGIDEHEARAVLSKENWNLEKATEGLFS
**Q.** B4 was tested. Which MAPPIT interaction score [7] did it give?
**A.** 0.159

**Q.** What about the MAPPIT interaction score [8] of the same binder?
**A.** 2.14

B5: MCU (protein)
chain: MSRNRAAMVSAFRLFLRPATTTTHRSLALRLAPGTTFALHLRPCHELQQHRSFASTAEDGETDKHKKPTTGEDIYVEYVNGMPHMTVRLPSRNELCQFALKPISHNVGDLLAMLRAEDRGIDRAAVINKHGVRIASSCTIESLLDDSFSIQINNRTLDVNPPKRDKVTLESMDKVGDVRKVIAQLYEAFNVGEYQLEKSNQLAKELETLRYELEPLEEKKLELSKKAARRTNFMTWMGLGLMSVQFGILARLTWWEYSWDIMEPVTYFVTYGTTMAMYAYYCVTKREYMMEDVKNREFSLSLYRNAKKVQFDVEHYNELKRKSAELEYNLRRINDPLNMQLPSHLVRTQENTPPTLTEEKAERKYT
**Q.** For B5, which MAPPIT interaction score ([9]; MAPPIT configuration: N-C) is on record?
**A.** 0.433

**Q.** What about the MAPPIT interaction score ([9]; MAPPIT configuration: N-N) of the same binder?
**A.** 0.157

B6: Iru (protein)
chain: MAEAMVVEDRPAEAKRFFCHMCNVEINIPNSDFTCPLCANGFVEELPANAPEMDSSTAGASGSARSGSSGSGSSGSHDTLSRGSSSSGSQVNVESLRNDIVSLLNMRNVPNLEITIEPNRRHSNVLHLGGFGGPSGSDSARGLTAGGRVRPANLDRLDNVLFDFLQSLPLAGATAEIVTGPGGGGVGGGGNSHMFFMGNPGDYAWGREGLDTIVTQMLNQMETSGPPPLSAQRINEIPNVQINAEEVNRKIQCSICWDDFKIDETVRKLPCSHLYHENCIVPWLNLHSTCPICRKSLADDGNDADDEFVMLDAFGPEMAADGSNSERRSASTATGTDNPSPANNPSQAAAEGGRTRPDANPAQAARNNIFTFDDDNMFLD
**Q.** Which MAPPIT interaction score [10] does the source give for B6 here?
**A.** 0.831

**Q.** What about the MAPPIT interaction score [11] of the same binder?
**A.** 0.234

B7: Mob2 (protein)
chain: MNWAISNLTGGNRVSRAILVRYSSVPLADATNDGSSTAPQTPTASTPRPSSSHSSLSSTFAATFLHASSRHIPGRAVPRQNANGQNGGKGNASGAGGGAGGGGAGGASGGTGGTGAQAAGQLSLPLDVEETVTCFCRKARRKERDGDQNSTDTKLYLEESVLERKLPEADLKALVDLPAGLDYNEWLASHTLALFEHVNLVYGTISEFCTQSGCADMTGPGNRTYLWFDEKGKKTRVAAPQYIDYVMTFTQKTVSDESIFPTKYANEFPGSFESIARKILRLQFHVIAHLYAAHFREIALLGLHTHLNLTFAHLTALHRRFNLIDEKETDVLRDLEVALRLTDDTGGCQDATSTTSSVHDHSHSGDLQHQSLQQQQQHHNSSSNSTSSAEAFHVNSQSNNGSTSASASVSLIDGDAVAPPICTQPEAGAGCKPAGSSGLLGGILGDLTSGEFGDTTRYCTSAVPQAAAAAGAGVGGTAIGATDAAALNNGAGALHLNFSNNNNNNHNLNHHHHHHHHHGHHGHHHAAQQQQQHSGLIQCNAAGGGGNATGVATGGATAAASSTTTA
**Q.** With B7 as the binder, how does the MAPPIT interaction score [12] read?
**A.** 0.212

B8: Cyp4d2 (protein)
chain: MLGVVGVLLLVAFATLLLWDFLWRRRGNGILPGPRPLPFLGNLLMYRGLDPEQIMDFVKKNQRKYGRLYRVWILHQLAVFSTDPRDIEFVLSSQQHITKNNLYKLLNCWLGDGLLMSTGRKWHGRRKIITPTFHFKILEQFVEIFDQQSAVMVEQLQSRADGKTPINIFPVICLTALDIIAETAMGTKINAQKNPNLPYVQAVNDVTNILIKRFIHAWQRVDWIFRLTQPTEAKRQDKAIKVMHDFTENIIRERRETLVNNSKETTPEEEVNFLGQKRRMALLDVLLQSTIDGAPLSDEDIREEVDTFMFEGHDTTTSAISFCLYEISRHPEVQQRLQQEIRDVLGEDRKSPVTLRDLGELKFMENVIKESLRLHPPVPMIGRWFAEDVEIRGKHIPAGTNFTMGIFVLLRDPEYFESPDEFRPERFDADVPQIHPYAYIPFSAGPRNCIGQKFAMLEMKSTVSKLLRHFELLPLGPEPRHSMNIVLRSANGVHLGLKPRA
**Q.** For B8, which MAPPIT interaction score [13] is on record?
**A.** -1.31

B9: betaTub85D (protein)
chain: MREIVHIQAGQCGNQIGGKFWEVISDEHCIDATGTYYGDSDLQLERINVYYNEATGAKYVPRAILVDLEPGTMDSVRSGAFGQIFRPDNFVFGQSGAGNNWAKGHYTEGAELVDSVLDVVRKESEGCDCLQGFQLTHSLGGGTGSGMGTLLISKIREEYPDRIMNTFSVVPSPKVSDTVVEPYNATLSVHQLVENTDETYCIDNEALYDICFRTLKLTTPTYGDLNHLVSATMSGVTTCLRFPGQLNADLRKLAVNMVPFPRLHFFMPGFAPLTSRGSQQYRALTVPELTQQMFDAKNMMAACDPRHGRYLTVAAIFRGRMSMKEVDEQMLNIQNKNSSFFVEWIPNNCKTAVCDIPPRGLKMSATFIGNSTAIQELFKRVSEQFTAMFRRKAFLHWYTGEGMDEMEFTEAESNMNDLVSEYQQYQEATADEEGEFDEDEEGGGDE
**Q.** B9 was tested. Which MAPPIT interaction score [14] did it give?
**A.** 4.11 (active)

B10: Nup62 (protein)
chain: MVFQLPTTTAAPTGGATSSFSFGLSTGTPAAAPASGAATTAPATKTTFSFGTPAPTAGIGGGDADNSKAQAPPAFGFGLGSGTASAPLTLGTQAAANPASTTSATATGTSAAPPAFGGFTAQPAASVVPTIATSAPNTAATTTGLLGGSGLGAPKTTAAASTTLTAAPSAIASTQGAAPAPTLSTGGAFANLTTETKTTDSSAVSTASQLSYHQLEEHINKWTLEFEEQEKVFTEQATQINAWDKLLISNNGKIVELNDAVKKVKTDQQVLDQELEFIATQQKELEDSLGPLEKEFVNLPRVDMERSQTYLMVENLDTQLKQMSEDLKEIIDNLNEANKGQDTTDPIIQIGKILNAHMNSLQWIESQSTNISKKLEDIGKIQDSQKRDIFRAPF
**Q.** Which MAPPIT interaction score [15] does the source give for B10 here?
**A.** 2.19

**Q.** What about the MAPPIT interaction score [16] of the same binder?
**A.** 0.00556

B11: MED4 (protein)
chain: MSFHLSTKERLLLLIDDIEMIAKELIEQAHQKISSTELVDLLDLLVAKDEEFRKMLELAEEQAKVEEAMDQLRAKVEVHDREIQKLQKSLKDAELILSTAIFQARQKLASINQANKRPVSSEELIKYAHRISSANAVSAPLTWCIGDLRRPYPTDIEMRNGLLGKSEQNINGGTVTHQNSGMPSEQQRTLSGSAGSGSGSGAGGEVPNAFQNQFNWNLGELHMTMGASGNTVALETRAQDDVEVMSTDSSSSSSSDSQ
**Q.** With B11 as the binder, how does the MAPPIT interaction score [17] read?
**A.** 1.9

B12: RpS21 (protein)
chain: MENDAGENVDLYVPRKCSASNRIIHAKDHASVQLSIVDVDPETGRQTDGSKTYAICGEIRRMGESDDCIVRLAKKDGIITKNF
**Q.** How did the MAPPIT interaction score [18] turn out when B12 was run?
**A.** 0.423

**Q.** What about the MAPPIT interaction score [19] of the same binder?
**A.** -0.17

**Q.** What about the MAPPIT interaction score [20] of the same binder?
**A.** -0.359
